IL1B secr inh: inflammasome signaling inhibition, IL-1 beta readout | THP-1 LPS/ATP IL-1B secretion, AlphaLISA, 16 h; active compounds read low | activity change, % at 57.5 µM | 360,000 tested, 4.7% active | AID 743279; in the data active = activity change below about -50%; inconclusive = mostly about -30% to -49%
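Secreted IL-1B measured by AlphaLISA bead assay after 16 h compound exposure of THP-1 cells; compounds (final up to 57.5 uM) added 1 h before LPS (250 ng/mL) and ATP (1.25 mM) stimulation; lower signal means less secretion.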
TDP1 cell CPT: growth inhibition of DT40 Tdp1-/-;hTDP1 cells with camptothecin (screen for TDP1 inhibitors). chicken DT40 Tdp1-/-;hTDP1 cells + 20 nM CPT, ATP luminescence, 48 h. AID 686979. 420,000 tested, 12% active. Potency, µM (highest dose often 46.2 µM), inactives show at the highest dose activity change, negative = growth inhibition, hits mostly inhibitors; note: potency is the fitted concentration of half-maximal effect; nearly all actives have a fitted effect of over 55% in size
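Chicken DT40 Tdp1-/- cells stably complemented with human TDP1 were seeded at 400 cells/well in medium containing 20 nM camptothecin, exposed to pin-transferred compounds, and grown at 37 °C for at least 48 hr. Viability was read as ATP luminescence.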
HT1080-NT tox: kills 2HG-producing HT-1080-NT fibrosarcoma cells; HT-1080-NT fibrosarcoma viability, CellTiter-Glo ATP luminescence, 48 h; Potency, µM (doses to about 46.1 µM), without a hit: at the top dose activity, negative = less viability, hits mostly cytotoxic; 360,000 tested, 1.6% active; AID 686970;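 note: NT is the 2HG producing partner of a matched IDH1 knockdown line; potency is the fitted concentration of half-maximal effect; 0% = DMSO-treated cells and -100% = media-only wells without cells; nearly all actives have a fitted effect of over 55% in size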
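750 cells/well, RPMI + 5% FBS; 2 h settle, compound pin-transfer, 48 h at 37 degrees C. CellTiter-Glo 10 min RT, luminescence. Normalized to DMSO and media-only wells.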
TDP1 cell noCPT: qHTS for Inhibitors of human tyrosyl-DNA phosphodiesterase 1 (TDP1): qHTS in cells in absence of CPT; 420,000 tested, 15% active; Potency, µM (top dose mostly 46.2 µM), for the others: at the highest dose activity change, negative = growth inhibition, most hits filed as inhibitors; AID 686978, 2013; DT40 Tdp1-/- hTDP1 cells, no CPT, ATP luminescence, 48 h; note: potency is the fitted concentration of half-maximal effect; nearly all actives have a fitted effect of over 55% in size
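Growth kinetics read by CellTiter-Glo luminescence after ≥48 hr at 37 °C. Cells: DT40 Tdp1-/- stably carrying human TDP1, 400 per well, compound exposure in the absence of CPT (DMSO vehicle).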
HT1080 IDH1KD tx: kills HT-1080 cells with IDH1 knockdown. HT-1080 IDH1 knockdown viability, ATP luminescence, 48 h. Potency, µM (series often up to 46.1 µM), for inactives: at the top dose activity, negative = toxicity, actives largely listed as cytotoxic. 360,000 tested, 2% active;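 note: potency is the fitted concentration of half-maximal effect; 0% = DMSO wells and -100% = cell-free medium wells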
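CellTiter-Glo luminescence after 48 h compound exposure at 37 degrees C of IDH1-knockdown HT-1080 cells in 5% FBS RPMI. %Activity scaled between DMSO wells and cell-free media wells, with curves fitted and assigned curve classes.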
* = called active by the depositor; ? = inconclusive; · = not tested or not shown; [ ] = dose if it differs, or a comment. A selection: hits, their analogues and other compounds. The true share with any hit is near 19%. Unless noted, calls come from the whole dose curve; as a rule, active = well fitted curve in the direction sought with a large enough effect; inconclusive = small, poorly fitted or top-dose-only effect, or another doubt; inactive = no such curve, though single readings can be large; an effect the other way counts as inactive or inconclusive. Unless noted, % is set by controls: 0 for no effect and ±100 for the full control effect.

SMILES | IL1B secr inh | TDP1 cell CPT | HT1080-NT tox | TDP1 cell noCPT | HT1080 IDH1KD tx
C#CC[N+](C)(C)C(C#Cc1ccccc1)CC=C (stereo not given) | -73* | 12µM* | -17% | 18µM* | ?
Cc1ccc2nc(N(CCCN(C)C)C(=O)c3ccc(S(=O)(=O)N4CCc5ccccc5C4)cc3)sc2c1 | -96* | 5.2µM* | ? | 5.8µM* | 13µM*
Cc1cc(C)n(-c2ccc(C(=O)N3CCC(CO)(Cc4ccccc4)CC3)cc2)n1 | 0 | 16µM* | ? | ? | -11%
CN(c1nccc(=O)[nH]1)C1CCN(c2nc3ccccc3n2Cc2ccc(F)cc2)CC1 | · | -4% | · | ? | ·
Cc1sc2nc(C3CC3)nc(N3CCN(C(=O)c4ccccc4F)CC3)c2c1C | -26 | ? | -17% | ? | ?
CC(C)C[C@H]1CNC(=S)N1CC1CCCN1C[C@H](CC(C)C)N1C[C@H](CC(C)C)N(CCc2ccccc2)C1=S (stereo not given in full) | 16 | 8.2µM* | -2% | 5.8µM* | -4%
O=c1c(=O)n(-c2ccccc2)ccn1Cc1c(F)cccc1Cl | · | 4% | · | -16% | ·
COc1ccc(C2C(C(=O)NCC3CCCO3)c3cc(OC)c(OC)cc3C(=O)N2C)cc1OC (stereo not given) | 21 | 6% | 11% | -4% | 9%
Cc1nn(-c2ccccn2)c2c1C(=O)CC(C)(C)C2Br (stereo not given) | 30 | 16µM* | ? | ? | ?
COCCCNC(=O)c1ccccc1NS(=O)(=O)c1ccc(C)cc1 | 13 | -12% | 1% | 0% | 0%
Cc1ccn2c(=O)c(C(=O)NCCc3ccc(S(N)(=O)=O)cc3)c(O)nc2c1 | · | -11% | · | -13% | ·
C=CC[C@@H](CC(=O)NCCO)C(=O)NC[C@H](OC(=O)[C@@H](CC=C)CC(=O)OC(C)(C)C)c1ccccc1 | 9 | ? | 0% | ? | 3%
CCOc1ccc(CNC(=O)C2CCN(Cc3cc4ccccc4n3Cc3ccccc3C)CC2)cc1 | · | 13µM* | · | 23µM* | ·
NS(=O)(=O)c1ccc(N2N=C(c3ccccc3)CC2c2ccc(Br)cc2)cc1 (stereo not given) | -25 | ? | ? | ? | ?
CCCS(=O)(=O)NC(=O)C1(C)CCCN(C(=O)c2ccccc2OC(F)(F)F)C1 (stereo not given) | 34 | -2% | 20% | 0% | 0%
COc1ccccc1N1CCN(C2CCCN(S(=O)(=O)c3ccc(C)cc3)C2)CC1 (stereo not given) | -7 | ? | -2% | ? | 1%
COc1ccc(C(=O)NNC(=O)CSc2nc(C(C)C)nc3ccccc23)cc1 | -93* | -4% | -24% | -24% | -9%
COc1cc(C(=O)N2CCC(NC(=O)C(Cc3ccc(C(C)C)cc3)NC(C)=O)CC2)cc(OC)c1OC (stereo not given) | 5 | -10% | 6% | -19% | 8%
CN1CCN(S(=O)(=O)c2ccc3c(c2)oc(=O)n3C)CC1 | 12 | -3% | 3% | 1% | 6%
CSc1ccc(CN(C)C(=O)c2ccc(S(=O)(=O)Nc3ccccc3)cc2)cc1 | -50* | 18µM* | 1% | 21µM* | -16%
O=C(/C(=C/O)N=Nc1ccc(Cl)cc1)c1ccncc1 | -7 | 15µM* | ? | 26µM* | 21µM*
COc1ccc(NC(=O)N2CCC3(CC2)CCN(C(=O)c2ccco2)CC3)cc1 | · | 6% | · | -20% | ·
COc1ccc(CC(N)c2csc(NC(=O)Nc3ccccc3C(C)(C)C)n2)cc1 (stereo not given) | -52* | ? | ? | ? | ?
COc1ccc(N2CCN(C(CNS(=O)(=O)c3c(C)cc(C)cc3C)c3ccco3)CC2)cc1 (stereo not given) | · | ? | · | 26µM* | ·
O=C1c2ccc([N+](=O)[O-])cc2C(=O)N1Cc1cccnc1 | 19 | 6% | 13% | 14% | 9%
SMILES | IL1B secr inh | TDP1 cell CPT | HT1080-NT tox | TDP1 cell noCPT | HT1080 IDH1KD tx
CN(Cc1ccc(C(C)(C)C)cc1)C(=O)C1CCN(C(=O)Nc2ccccc2)CC1 | -60* | ? | -19% | 23µM* | -24%
OC1(CNCc2cn[nH]c2-c2cc3ccccc3o2)CCCCC1 | -91* | -22% | -17% | ? | ?
C=CC[n+]1ccc(/C=C2\C=Cc3cc(C)ccc3N2CC)c2ccccc21 | -66* | 0.29µM* | 5.8µM* | 0.21µM* | 4.1µM*
COCCCNC(=O)CCC(=O)NNc1nc2ccccc2c2nc(C)nn12 | 13 | 11% | 9% | 4% | 8%
C=CCc1cc(OC)ccc1OCCCCn1cncn1 | 30 | -19% | 7% | -23% | 5%
Cc1nnc(N/N=C/c2ccc(Br)cc2)n1N | 0 | ? | ? | 6% | 23µM*
Cc1ccc(S(=O)(=O)N2CCc3ccccc3C2CN2C(=O)c3ccccc3C2=O)cc1 (stereo not given) | 0 | 22µM* | -10% | 11µM* | -2%
CC(Cl)C(=O)c1c[nH]c2ccccc12 (stereo not given) | 0 | 22% | 2% | -10% | -1%
O=C(c1ccccc1)N1CCCCCC1 | -9 | -8% | 12% | -12% | 17%
CN(Cc1ccccc1)C(=O)c1csc([C@@H]2C[C@H](O)[C@@H](CO)O2)n1 | 12 | -8% | 14% | -1% | -8%
CCn1cc(C(=O)NCCCOC(C)C)c(=O)c2cc(S(=O)(=O)N3CCOCC3)ccc21 | -12 | -26% | 1% | ? | -1%
O=C(c1cnn2c(C(F)(F)F)cc(-c3ccc(F)cc3)nc12)N1CCc2ccccc2C1 | -26 | ? | 0% | 21µM* | 4%
CCCC(C)(C)C(=O)N1CCC1(C)C(=O)Nc1cccc2ccccc12 (stereo not given) | 10 | 21µM* | -7% | 10µM* | -25%
COc1ccc(NC(=O)C23CC4CC(C2)CC(n2cnc(Br)n2)(C4)C3)cc1Cl | 13 | ? | -2% | 23µM* | -22%
COc1ccc(S(=O)(=O)N(CC(N)=O)C2CCCCC2)cc1Cl | 0 | 23µM* | -1% | ? | 1%
Cc1ccc(C)c(N2C(=O)c3cc(N4CCOCC4)c([N+](=O)[O-])cc3C2=O)c1 | 0 | 9% | 15% | 5% | 20%
CCCCCCSc1cc(-c2nc3ccc(C)cn3c2NCCCC)ccc1OC | -72* | ? | -8% | ? | -6%
O=c1cc(Nc2ccc3c(c2)OCCO3)[nH]c(=O)n1-c1ccc(Cl)cc1 | -1 | 23µM* | -4% | 18µM* | 1%
